Compound activity deposited in PubChem BioAssay by several laboratories.
phage Ecoli inh – E. coli growth loss with phage present. inhibition, % at 11.9 µM. AID 651602. growth absorbance. 0.26% of 360,000 active; in the data active = inhibition above about 11%
AddAB inh – less growth of phage-infected E. coli with AddAB | inhibition, % at 11.9 µM | AID 435030 | E. coli expressing H. pylori AddAB, absorbance growth | 0.29% of 330,000 active; in the data active = inhibition above about 12%;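 note: 0% = vehicle wells of infected cells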
E coli growth-1 – inhibitors of Escherichia coli growth; OD600 absorbance (no concentration beside the values); AID 1053175; OD600, 23 h; hits give low values; 0.21% of 330,000 active;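 active = OD600 absorbance below the run mean of sample wells minus 3.6 SD, in any replicate, cut at about 0.56 in these data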
E coli growth-2 – counter-screen for AddAB inhibitors: E. coli growth inhibition; E. coli V3065 growth, OD600 absorbance, 18 h; inhibition, % at 11.9 µM; 0.27% of 330,000 active; AID 449728;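 active = inhibition above the campaign's mean inhibition across all tested compounds plus 3 SD, cut at about 9.9% in these data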;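 note: uninfected addAB+ strain grown without phage in ampicillin broth; 0% = DMSO wells and 100% = ciprofloxacin 0.95 µg/ml wells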
Tat transport – E. coli Tat transport inhibition. E. coli MC4100 TorA-mCherry Tat export, fluorescence. inhibition, % at 10 µM. 0.036% of 340,000 active;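 active = mean replicate inhibition at least 50% and at least half of replicates individually reaching 50%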;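 note: exported cargo escapes ClpAP degradation while cytoplasmic cargo is degraded and loses fluorescence; 0% = median of neutral control wells and 100% = median of NaSCN control wells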
The depositor's hits bear a star; i = inactive; . = no result given; ! = a repeat was not active. An excerpt weighted towards active compounds, which were near 0.5% of everything screened.

SMILES | phage Ecoli inh | AddAB inh | E coli growth-1 | E coli growth-2 | Tat transport
C[C@H]1COc2c(C3(N)CC3)c(F)cc3c(=O)c(C(=O)O)cn1c23 | . | 100* | . | 102* | .
Cc1ccc(C(=O)N/C(=C\c2ccc(-c3ccc(Br)cc3)o2)C(=O)NCCCN(C)C)cc1 | 3 | 0 | 0.5* | -2 | 8
CCOC(=O)c1ccc(S(=O)(=O)NCCN(CC)CC)cc1 | 3 | 0 | 0.44* | 1 | -7
Cc1ccc(-c2n[nH]c(=S)n2N=C/C=C\c2ccccc2[N+](=O)[O-])cc1 | . | . | 0.72 | . | .
NC(=S)N/N=C/c1ccccc1O | 2 | 3 | . | 2 | 3
CC(CO)NC(=O)c1ccc2c3n(nc2c1)-c1ccc(Cl)cc1CO3 (stereo not drawn) | . | . | 0.68 | . | .
CN1CCN(C(c2ccc(F)cc2)c2ccc3cccnc3c2O)CC1 (stereo not drawn) | . | . | 0.69 | . | 1
CCSc1nsc(NC(=O)Nc2ccccc2F)n1 | 6 | -2 | 0.59 | 4 | -2
CC(=NNC(=O)Cn1nc(C)c(Br)c1C)c1cccs1 | . | . | 0.7 | . | .
O=C(NNC(=O)c1cccc2ccccc12)c1ccc(Cl)cc1Cl | 2 | . | 0.7 | . | 6
CC(=O)Oc1c(I)cc(I)cc1C(=O)Nc1ccc(Cl)cc1 | 8 | 11 | . | 12* | -10
O=[N+]([O-])c1ccc(C=Nn2c(COc3ccccc3)n[nH]c2=S)cc1 | . | . | 0.73 | . | .
O=C(CCC(=O)Nc1ccccc1Cl)NN=Cc1c[nH]c2ccccc12 | . | . | 0.66 | . | .
CCOC(=O)C1=C(C)NC(=O)NC1c1ccc([N+](=O)[O-])o1 (stereo not drawn) | 1 | -2 | 0.69 | -2 | 1
Oc1cccc(C=NN2CCN(c3ccccn3)CC2)c1 | . | . | 0.72 | . | .
Cc1ccc(NC(=O)Nc2ccno2)cc1 | 7 | 2 | 0.45* | 2 | .
COc1ccc(C(=O)N2CCOC2CNC(=O)C(=O)NCc2ccc3c(c2)OCO3)cc1 (stereo not drawn) | 1 | 0 | 0.51* | 0 | 4
c1ccc(CNc2nc(N3CCN(Cc4ccccc4)CC3)nc3ccccc23)cc1 | 3 | 2 | 0.48* | 1 | .
Cc1ccc2c(c1)C1C(CO2)C(c2ccccc2)[C@]2(C)C(=O)Nc3ccc(Br)cc3C(=O)N12 (stereo partly drawn) | . | . | 0.7 | . | .
COC(=O)c1ccc(NC(=O)Nc2ccc(F)cc2)cc1 | 4 | 4 | 0.51* | 3 | -5
O=c1c(=Cc2ccco2)sc2n1CN(c1ccccc1)CN=2 | . | . | 0.77 | . | .
NC(N)=NN=Cc1ccc(OCc2ccccc2)c(OCc2ccccc2)c1 | . | . | 0.069* | . | .
Oc1c(Cl)cc(Cl)cc1CNc1nc2ccccc2[nH]1 | 5 | 3 | 0.42* | 3 | -17
CC(=O)OCC1=C(C(=O)O)N2C(=O)[C@@H](NC(=O)CSc3ccncc3)[C@H]2SC1 | 6 | . | 0.22* | . | -8
Cc1cc2nc3c(=O)[nH]c(=S)[nH]c3nc2cc1NC(=O)C(F)(F)F | 9 | 7 | 0.66 | 10* | -11
SMILES | phage Ecoli inh | AddAB inh | E coli growth-1 | E coli growth-2 | Tat transport
O=c1[nH]c(=O)n([C@H]2C[C@H](O)[C@@H](CO)O2)cc1I | 10 | 3 | . | 4 | 13
COc1cccc(C=NNC(=O)C(=O)NN=Cc2cccc(OC)c2O)c1O | . | . | 0.71 | . | .
OCCNc1nc(Nc2ccc(Br)cc2)nc2ccccc12 | 4 | -2 | 0.4* | -1 | .
CCCCNC(=S)Nc1ccc([N+](=O)[O-])cc1 | 4 | 8 | 0.52* | 4 | 14
Cc1ccc(-n2nc(C(=O)NN=Cc3cccc(C(F)(F)F)c3)c3ccccc3c2=O)cc1C | . | . | 0.81 | . | .
CC(=O)NS(=O)(=O)c1ccc(N)cc1 | 6 | -2 | 0.7 | 10*! | 12
COC1=C(C)C(=O)C2=C(C1=O)C1C3CC4=C(C(=O)C(OC)=C(C)C4=O)C(CNC(=O)C(C)=O)N3C(C#N)C(C2)N1C (stereo not drawn) | 15* | . | . | . | -9
COc1ccc(OC)c(C=NNC(=O)CNC(=O)c2cccc3ccccc23)c1 | . | . | 0.67 | . | .
S=C1NCC(Cc2ccccc2)N1CCCCC1CCCCC1 (stereo not drawn) | . | . | 0.68 | . | .
Cc1cc(C(=O)NN=Cc2cccc(OC(=O)c3cccc(Br)c3)c2)n[nH]1 | . | . | 0.73 | . | .
CCCCOc1ccc(C(=O)NNC(=S)NC(=O)CC)cc1 | . | -7 | 0.56 | -5 | 1
Cc1nnsc1C(=O)NNc1c(Cl)cccc1Cl | 3 | 5 | 0.48* | 2 | 6
CC[n+]1c(/C=C/c2c[nH]c3ccccc23)ccc2cc(C)ccc21 | -1 | . | 0.46* | . | -2
NC(N)=N/N=C/c1ccccc1Cl | i | i | . | 13* | -3
O=C(/C=C1\C(=O)Nc2ccccc21)/C=C1\C(=O)Nc2ccccc21 | -1 | . | 0.51* | . | 2
Cc1cccc(NC(=O)c2ccccc2O)c1C | 6 | 4 | 0.62 | 2 | 1
Cc1ccc(S(=O)(=O)N=C(N)Nc2nc(C)c3cc(C)c(C)cc3n2)cc1 | . | . | 0.74 | . | .
Cc1ccccc1C(=O)Nc1cccc(C(=O)NN=Cc2cc(Cl)cc([N+](=O)[O-])c2O)c1 | . | . | 0.66 | . | .
COc1ccc(C(=O)NN=C/C(Br)=C/c2ccccc2)cc1 | . | . | 0.62 | . | .
C=C(C)C(=O)N1CC2(CC(c3cccc(NC(=O)c4ccccc4)c3)=NO2)CC1C(N)=O (stereo not drawn) | . | . | 0.7 | . | .
COc1cc(/C=C/C(=O)/C=C(O)/C=C/c2ccc(O)c(OC)c2)ccc1O | 9 | 11 | . | 10* | -5
COc1ccc(/C=N\NC(=S)SCN2C(=O)C3CCC(C)(C2=O)C3(C)C)cc1 (stereo not drawn) | 4 | 8 | . | 11* | -6
CCCCCCCCCCCCCCCCn1cc[n+](CC(C)=O)c1 | . | . | 0.064* | . | 32
CC(=NNc1ccc(C(=O)O)cc1)c1ccc(-n2ccnc2)cc1 | . | . | 0.68 | . | .
CCOc1ccc(NC(=O)COC(=O)CC2CCCCC2)cc1 | 12* | 0 | 0.69 | -1 | -11
SMILES | phage Ecoli inh | AddAB inh | E coli growth-1 | E coli growth-2 | Tat transport
NC(=O)NC(=O)CC1S/C(=N/N=C2CSC(=O)N2)NC1=O (stereo not drawn) | . | . | 0.72 | . | .
Nc1nc(-c2ccccn2)nc(N)c1Cc1ccc(Cl)cc1Cl | 1 | 1 | 0.36* | 5 | -9
C(=NNc1nc(N2CCCC2)nc(N2CCCC2)n1)c1ccncc1 | . | . | 0.71 | . | .
COc1ccc(NC(=O)NNC(=O)c2ccc3ccccc3c2O)c(OC)c1 | 12* | 10 | 0.71 | 7 | 6
Oc1c(Cl)cc(Cl)cc1C=NNC(=S)NC1CC2C=CC1C2 (stereo not drawn) | . | . | 0.7 | . | .
COC(=O)C1CC2CCC(O)CC2N1Cc1ccc(-c2ccccc2)cc1 (stereo not drawn) | . | . | 0.64 | . | .
CC(CCC(C)C)=NNc1cc(C)c2ccccc2n1 | . | . | 0.66 | . | .
CCCN1CCC(=O)N(C(CSc2ccc(C)cc2)c2ccccc2)CC1 (stereo not drawn) | . | . | 0.58 | . | .
Clc1ccccc1COc1ccc(C=Nn2cnnc2)cc1 | . | . | 0.69 | . | .
S=C(NCCCc1ccccc1)Nc1ccccc1 | -1 | . | 0.68 | . | -5
CC(C(=O)NC1C(=O)N2C(C(=O)O)=C(CSc3nnnn3C)CSC12)n1cc(Br)cn1 (stereo not drawn) | 5 | -2 | 0.51* | -2 | -11
CCOc1ccc(C(=O)Nc2ccc(N3CCN(C)CC3)cc2)cc1 | 5 | 4 | 0.62 | 0 | -2
Cc1ccc(-c2nc3ccccc3c(=O)n2O)cc1 | -1 | -1 | 0.64 | -2 | 2
O=[N+]([O-])c1cccc(/C=C/c2nc[nH]c2[N+](=O)[O-])c1 | 1 | 10 | 0.69 | 11* | 5
O=C(NCCCn1ccnc1)c1ccc(Cl)c(Cl)c1 | 1 | 1 | 0.6 | 1 | 3
O=C(CN1CCN(Cc2ccccc2Cl)CC1)NN=Cc1ccccn1 | . | . | 0.63 | . | .
Cc1c(Cl)cnn1CC(=O)NC1C(=O)N2C(C(=O)O)=C(CSc3nnnn3C)CSC12 (stereo not drawn) | 8 | -2 | 0.074* | -2 | 0
CCCCn1c(CNC(=O)CC)nc2ccccc21 | 2 | 1 | 0.72 | -2 | -9
